Experimental data taken from publication PMC4552634, “A New Set of Chemical Starting Points with Plasmodium falciparum Transmission-Blocking Potential for Antimalarial Drug Discovery” (PLoS ONE, 2015).
In all, about 13,000 compounds went through this assay and about 3,200 (25%) showed an effect of 50% or more. The list shows a part of the results.

test system: P. falciparum stage V gametocytes; set-up: BacTiter-Glo ATP luminescence viability of purified stage V gametocytes in 384-well plates, per cent inhibition versus DMSO; conditions: 48 h, 5 µM; inhibitor

Row | Compound | % Inhibition [%]
1 | CCNC(=O)c1ccc(-n2nc(C)cc2-c2ccccc2)cc1 [TCMDC-124440] | -33.35
2 | CC(=O)Nc1ccc(OCCN(CC(C)C)c2ccc(C#N)c(C(F)(F)F)c2)c(Cl)c1 [TCMDC-137002] | 29.5
3 | c1nc2nc3c(c(Nc4ccc5c(c4)CCC5)n2n1)CCC3 [TCMDC-123573] | -7.89
4 | COC(=O)c1ccc(-c2ccc(-c3cccnc3)cc2C)cc1 [TCMDC-139074] | 95.09
5 | COc1ccc2nc3cc(Cl)ccc3c(NCCCCCCNc3c4ccc(Cl)cc4nc4ccc(OC)cc34)c2c1 [TCMDC-137503] | 106.2
6 | NC(N)=NC(=O)Nc1ccc(Cl)c(Cl)c1 [TCMDC-124295] | -4.176
7 | O=S(=O)(NCCN1CCCC1)c1cccc(-c2ccc(CNCc3ccccc3)cc2)c1 [TCMDC-132240] | 108.6
8 | CS(=O)(=O)c1ccc(-c2nc(NCC3CCCCC3)cc(C(F)(F)F)n2)cc1 [TCMDC-138597] | 3.227
9 | Cc1ccc(-c2ccc3c(c2)C=C(C(=O)NC2CCN(CCNC(=O)c4cccs4)CC2)CCC3)cc1 [TCMDC-141949] | -0.2388
10 | O=C(/C=C/c1ccc(Cl)c(Cl)c1)NCCCCCN1CCC(NS(=O)(=O)c2cc(Cl)cc(Cl)c2)CC1 [TCMDC-135905] | 1.117
11 | Cc1cc(-c2ncc[nH]2)ccc1-c1ccc(C(=O)N2CCc3cc4c(cc32)C2(CCN(C)CC2)CO4)cc1 [TCMDC-139079] | -8.812
12 | CCCn1c(Sc2ccc(C#N)c([N+](=O)[O-])c2)nnc1-c1ccc(Cl)cc1 [TCMDC-135581] | 50.77
13 | Nc1cccc(CNCc2ccc(-c3ccc(-c4nc5cc(C(F)(F)F)ccc5[nH]4)s3)cc2)c1.O=C(O)C(F)(F)F [TCMDC-132939] | -86.12
14 | CC(C)CC(NC(=O)c1ccc(F)cc1)C(=O)N[C@H](/C=N/N1CCNC1=O)CC(C)C (stereo partly shown) [TCMDC-136214] | 16.28
15 | CN(Cc1ccc(-c2ccc(C(F)(F)F)cc2)cc1)C(=O)Cn1c(CCc2cccc(F)c2F)nc(=O)c2ccc(N3CCN(CCN4CCCCC4)CC3)nc21 [TCMDC-136511] | 109.8
16 | Fc1ccc(-c2cncc(-c3ccc(F)cc3)n2)cc1 [TCMDC-137988] | -9.929
17 | CN1CCN(CC(=O)Nc2ccc(-c3ccc(-c4nc5cc(C(F)(F)F)ccc5[nH]4)s3)cc2)CC1 [TCMDC-136976] | 14.59
18 | O=S(=O)(NCCN1CCCC1)c1ccc(-c2cccc(CNCc3ccccc3)c2)s1 [TCMDC-132216] | 86.1
19 | COCc1nc(-c2ccccc2)nc(N2CCN(C(=O)NC(C)C)CC2)c1Cc1ccccc1F [TCMDC-124782] | 9.126
20 | CN1CCN(c2ccnc3ccc(NC(=O)Nc4ccccc4Br)cc23)CC1 [TCMDC-139342] | 15.44
21 | CCCNC(=O)C1Cc2c([nH]c3ccc(Br)cc23)C2(CCN(CCc3ccccc3)CC2)N1 (stereo not drawn) [TCMDC-141184] | 7.991
22 | CC(C)(C)c1ccc(NC(=O)c2cccc(CN3CCCN(CC4CCCCC4)CC3)c2)cc1 [TCMDC-135980] | -75.44

Row | Compound | % Inhibition [%]
23 | C=C(NC(=O)c1cc(C)cc(C)c1)C(=O)OC [TCMDC-131725] | 5.196
24 | O=C(NCC1CCN(Cc2cccc(F)c2)C1)c1cc(-c2cccc(C(F)(F)F)c2)cs1 (stereo not drawn) [TCMDC-134480] | 4.488
25 | CCCc1cc(=O)[nH]c(-n2nc(C)cc2NC(=O)CC(c2ccccc2)c2ccccc2)n1 [TCMDC-124940] | 43.65
26 | COCC(C)n1c(C)cc(C(=O)CSc2nnc(Nc3ccccc3)s2)c1C (stereo not shown) [TCMDC-123611] | 2.084
27 | CCc1cn2c3c(cc(C(=O)N[C@@H](Cc4ccccc4)[C@H](O)CNC(C)(C)c4cccc(OC)c4)cc13)N(C)S(=O)(=O)C2 [TCMDC-135393] | 41.96
28 | Cc1ccc(NC(=S)NC2CCN(CCCCCNC(=O)/C=C/c3ccc(Cl)c(Cl)c3)CC2)cc1Cl [TCMDC-135901] | 122.2
29 | O=C(NCCNc1ccnc(Nc2ccc(F)cc2)n1)c1cc2ccccc2s1 [TCMDC-133637] | -20.49
30 | Cc1cc(CNCCCCCCCNCc2ccc(-c3ccccc3)cc2)ccc1O [TCMDC-140415] | 101
31 | COc1ccc(NC(=O)/C=C/c2ccc(-c3ccc(-c4noc(C)n4)cc3)cc2)cc1OCCN(C)C [TCMDC-138985] | 62.93
32 | CC(C)NCc1ccc(-c2cccc(-c3nc4ccccc4[nH]3)c2)cc1 [TCMDC-132550] | -10.92
33 | COc1cc(-n2cnc3cc(-c4ccc(Cl)cc4)sc3c2=O)ccc1OCCN1CCC(c2cccc(NC(C)=O)c2)CC1 [TCMDC-138930] | 71.5
34 | CN(C(=O)/C=C/c1c(Cl)cccc1Cl)C1CCN(CCCCCNC(=O)/C=C/c2ccc(Cl)c(Cl)c2)CC1 [TCMDC-139995] | -22.04
35 | COc1cc2c(cc1NS(=O)(=O)c1ccc(OCc3ccc(Br)cc3)cc1)CCN(C1CCC1)CC2 [TCMDC-136020] | 14.15
36 | CN1CCN(c2ccc3nc(-c4ccc5nc(-c6ccc(O)cc6)[nH]c5c4)[nH]c3c2)CC1 [TCMDC-125507] | 11.14
37 | CC(C)CCNCc1c(O)ccc2ccccc12 [TCMDC-137596] | 6.02
38 | O=C1C(c2ccccc2)=C(Nc2cccc(OC(F)(F)C(F)F)c2)c2ccccc21 [TCMDC-125498] | 65.78
39 | CCCN1CCN(CCNC(=O)c2cccc(Nc3nccc(Nc4ccc(Oc5ccccc5)cc4)n3)c2)CC1 [TCMDC-138606] | -54.96
40 | O=C(Cn1cnc2c(nnn2Cc2ccccc2F)c1=O)Nc1ccc2c(c1)OCCO2 [TCMDC-124462] | -30.94
41 | Cc1ccc(Cn2c(N3CCC(C(=O)NCc4cccs4)CC3)nc3ccccc32)cc1 [TCMDC-124400] | 16.64
42 | O=C(Nc1cccc(CN2CCCN(CC3CC3)CC2)c1)c1ccc(-c2ccccc2)cc1 [TCMDC-141846] | -26.45
43 | COc1cc(F)c2nccc([C@@H](O)CN3CCC(NCc4nc5c(F)cccc5[nH]4)CC3)c2c1 [TCMDC-140970] | -8.506
